CD11b adhes inh – CD11b/CD18-fibrinogen binding inhibition; P05107+P11215; K562 CD11b/CD18 adhesion to fibrinogen, ATPlite luminescence; Mn2+ added to activate the integrin; inhibition, % at 10 µM; hit rate 0.54% among 93,000;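 active = primary inhibition of 50% or more at 10 µM, then 40% or more on retest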
Target sequence (P05107 whole entry, looked up, other chains not shown): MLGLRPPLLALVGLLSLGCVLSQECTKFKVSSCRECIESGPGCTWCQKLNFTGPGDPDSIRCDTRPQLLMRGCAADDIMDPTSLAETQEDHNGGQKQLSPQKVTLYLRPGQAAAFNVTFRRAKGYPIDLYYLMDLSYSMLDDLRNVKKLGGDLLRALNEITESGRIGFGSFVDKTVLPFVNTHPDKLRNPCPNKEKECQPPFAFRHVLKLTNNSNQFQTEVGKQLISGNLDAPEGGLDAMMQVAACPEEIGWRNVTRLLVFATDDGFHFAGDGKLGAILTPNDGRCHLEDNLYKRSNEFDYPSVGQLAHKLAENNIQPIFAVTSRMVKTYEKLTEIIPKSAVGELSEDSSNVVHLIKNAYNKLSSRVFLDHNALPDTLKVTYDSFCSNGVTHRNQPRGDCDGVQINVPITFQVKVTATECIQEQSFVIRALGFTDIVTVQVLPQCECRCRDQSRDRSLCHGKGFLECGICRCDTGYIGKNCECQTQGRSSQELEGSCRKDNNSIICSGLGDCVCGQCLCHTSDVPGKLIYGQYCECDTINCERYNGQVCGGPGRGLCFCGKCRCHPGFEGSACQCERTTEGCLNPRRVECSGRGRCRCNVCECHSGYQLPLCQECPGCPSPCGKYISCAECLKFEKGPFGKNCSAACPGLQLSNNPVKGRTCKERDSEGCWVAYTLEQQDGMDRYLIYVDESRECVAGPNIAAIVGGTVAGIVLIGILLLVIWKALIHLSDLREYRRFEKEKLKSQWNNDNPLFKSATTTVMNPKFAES
MRP reversal – MRP-mediated drug resistance reversal; H69AR cells + 2 uM doxorubicin, CellTiter-Glo, 72 h; differential viability (reversal), % at 10 µM; hit rate 0.04% among 85,000;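 active = viability drop by adding the cancer drug above about 55%, with treated viability meeting a 40% cutoff, limit read from the data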;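 also: viability without doxorubicin minus viability with 2 µM doxorubicin for each compound; larger differential means the compound sensitizes cells more to doxorubicin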
Pyk2 oligo antag – Pyk2 (human) oligomerization antagonism | hit rate 0.83% among 99,000 | Q293 cells, Pyk2 FERM NanoBiT luminescence; stronger effect = lower value | z-score (the deposit names both 25 µM and 10 µM) | Q14289;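 active = Z-score of -3 or lower, scaled per plate to the spread of control and sample wells; inactive = z-score above -3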;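 also: negative z-score means lost luminescence so less FERM oligomerization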
Cav3 T inh – blocks human Cav3.2 T-type calcium channel; O95180; hit rate 4% among 100,000; Cav3.2-expressing cells, Fluo-4 calcium fluorescence FDSS; stronger effect = lower value; AID 449739; B-score at 10 µM;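 active = single-dose well whose peak fluorescence ratio is a statistical outlier from its plate by either plate-standardised score or position-corrected B-score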
Mac1 fbg enh – enhancers of human CD11b/CD18 binding to fibrinogen; K562 CD11b/CD18 adhesion to fibrinogen, ATPlite luminescence; activation, % at 10 µM; hit rate 0.07% among 93,000; AID 1499;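 active = 10 µM primary screen giving 50% or more activity, confirmed by 40% or more on retest at that dose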
MRP1 act – MRP-1 activation. H69AR cells + doxorubicin, viability rescue, CellTiter-Glo. viability increase, % at 10 µM. hit rate 0.61% among 140,000. AID 799;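 active = viability gain under doxorubicin at or above a set limit, the compound median plus 3 SD, cut at about 4.7% in these data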;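 also: MRP-1 overexpressing cells given doxorubicin 25 µM after compound pretreatment; 18-22 h compound pretreatment then 72 h with doxorubicin before readout; 0% = doxorubicin-only wells and 100% = vehicle-treated cells without doxorubicin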
The depositor's hits bear a star; x = no result given. In the library only some 4.1% were active in any assay of this set; here they are far more common.

SMILES	CD11b adhes inh	MRP reversal	Pyk2 oligo antag	Cav3 T inh	Mac1 fbg enh	MRP1 act
CCc1ccc(NS(=O)(=O)c2ccc(OC)c(C)c2)cc1	17	7	-3.3*	-3.3	2	-1
CC(C)C(c1nnnn1Cc1ccccc1)N(Cc1ccco1)Cc1cccs1 (stereo unspecified)	-10	-15	-0.07	-0.97	-4	-4
Cc1cc(C)c(C(=O)COC(=O)[C@H](C)Nc2ccc(C(F)(F)F)cc2[N+](=O)[O-])c(C)c1	-1	x	1.8	-4.4*	1	0
CCC(Sc1nc2ccccc2s1)C(=O)Nc1nnc(C)s1 (stereo unspecified)	-12	x	0.37	-0.39	-3	10*
COc1ccc(CSCC(=O)N/N=C/c2ccccc2OCc2ccccc2)cc1	18	x	0.74	-5.8*	-2	-2
CCc1ccc(C2CC(c3ccc(Cl)cc3)=NNC2=O)cc1 (stereo unspecified)	0	12	-1.1	-2	-3	1
CC(C)(C)c1ccc(S(=O)(=O)Nc2ccc(Cc3ccncc3)cc2)cc1	x	x	x	x	x	2
COc1ccc(C(=O)NCCn2cc(SCC(=O)Nc3nnc(C)s3)c3ccccc32)cc1	x	-35	-1.5	-2.4	x	7.9*
CCOc1ccc(NC(=O)C/C(N)=N/O)cc1	8	-1	-0.3	-0.16	1	-2
CCOC(=O)N1CCN(Cc2nc(-c3cccc(C)c3)no2)CC1	-4	7	0.33	0.76	-3	-1
COc1ccc2c(c1)CC/C(=C\C=C\c1ccccc1OC)C2=O	x	-4	-0.36	-0.077	x	-3
CC1CCN(S(=O)(=O)c2ccc(C(=O)Nc3ccccc3-c3nc4ccccc4[nH]3)cc2)CC1	-9	x	x	x	30	0
COc1ccccc1NC(=O)Cn1nc(-c2ccc(Cl)cc2)c2ccccc2c1=O	-3	-33	0.56	-4.7*	3	-5
Cc1cc(NC(=O)c2cnc3ccccn3c2=O)no1	x	9	x	x	x	x
CCCn1nnc2c(=O)oc3ccccc3c21	x	x	x	x	x	1
C/C(=N\NC(=O)c1ccc(Cl)c(Cl)c1)c1cccc(NC(=O)C(C)C)c1	-8	x	1	-7.1*	3	-1
C=CCN1C(=O)C(Cc2ccc(OC)cc2)SC1=Nc1ccc(C(=O)O)cc1 (stereo unspecified)	x	x	-0.44	x	x	-2
Cc1n[nH]c(C)c1Sc1ccccc1N=Cc1cc(Cl)cc([N+](=O)[O-])c1O	57*	20	-0.52	-6.9*	-6	-1
COc1ccc(Cn2c3nc4ccccc4nc3c3c(=O)n(Cc4ccco4)c(C)nc32)cc1	-12	1	x	x	55	x
CC(C(=O)N/N=C/c1ccc(N(C)C)c(Br)c1)N(c1ccccc1)S(C)(=O)=O (stereo unspecified)	x	x	-2	-6*	x	-1
O=c1[nH]c2ccccc2n1CCCN1CCN(C(c2ccccc2)c2ccccc2)CC1	x	-21	x	-5*	x	-3
COCCOC(=O)C1=C(C)NC2=C(C(=O)CCC2)C1c1cc2c(cc1Br)OCO2 (stereo unspecified)	-2	5	-0.81	-1.3	2	-1
O=C1CN(C(=O)c2ccccc2)c2ccccc2N1	0	-2	-0.85	1.1	-1	2
O=C(NC(=S)Nc1nc(-c2ccccc2)cs1)c1cncc(Br)c1	x	x	-0.13	0.87	x	6.8*
CCOC(=O)Cc1csc(NC(=O)COc2ccc(N(C)S(=O)(=O)c3cccs3)cc2)n1	30	-8	-2	-4.7*	0	-1
SMILES	CD11b adhes inh	MRP reversal	Pyk2 oligo antag	Cav3 T inh	Mac1 fbg enh	MRP1 act
Cc1oc2c(O)c(O)ccc2c(=O)c1-c1cnn(-c2ccccc2)c1	14	x	-1.9	1.1	3	4.9*
Cc1ccc(-c2nc(-c3ccccn3)no2)cc1	91*	x	-0.75	-0.71	-9	-4
Cc1ccc2c(c1)N(CCC(=O)NCCN1CCOCC1)C(=O)CO2	-4	9	3.1	0.068	-5	1
CCN(CC)S(=O)(=O)c1ccc2c(c1)nc(CCC(=O)OCC(=O)Nc1c(F)cccc1F)n2C	x	x	x	x	x	-1
Cc1nn(Cc2ccccc2)c(C)c1C(=O)OCC(=O)c1cc(C)n(C2CC2)c1C	23	-7	0.56	-4.8*	2	3
Cc1cccc(C)c1NC(=O)CSc1nnc(Cn2nnc(-c3ccccc3)n2)n1-c1ccccc1	-3	x	-0.28	-6.2*	0	0
COc1ccc(C2CC(c3cccc(Cl)c3)n3nc(N)nc3N2)cc1 (stereo unspecified)	-21	23	x	1.2	3	0
Cc1nn(-c2ccccc2)c(Cl)c1C(=O)Nc1nnc(C2CCCCC2)s1	x	-24	-0.54	-4.4*	x	-3
O=c1c(N2CCCCC2)coc2ccccc12	13	-14	-0.23	1	5	0
CCCCCCCC1CC(CSc2ncn[nH]2)OC1=O (stereo unspecified)	x	9	-1.4	-1.9	x	10*
O=C(CN(Cc1cccs1)C(=O)CNS(=O)(=O)c1ccccc1)NCc1ccco1	-9	9	0	x	8	-3
CN(C)c1ccc(/C=C2\SC(=S)N(Nc3ncc(C(F)(F)F)cc3Cl)C2=O)cc1	x	11	-3.4*	-5.1*	x	0
O=C1c2ccccc2CCC12N=NCC2c1ccc(Cl)cc1 (stereo unspecified)	x	-3	1.1	-2.2	x	-4
O=C(Nc1ccccc1C(=O)N1CCCCCC1)c1cccc(S(=O)(=O)N2CCOCC2)c1	-6	-9	-0.44	0.78	1	-1
Cc1nn(Cc2ccccc2Cl)c(C)c1C(=O)NCc1ccco1	-12	19	0.12	0.7	0	0
O=C(Nc1cc(C(F)(F)F)cc(C(F)(F)F)c1)c1ccc(Cn2cc(C(F)(F)F)ccc2=O)cc1	x	x	-0.89	-6.7*	x	-3
Cc1ccc(S(=O)(=O)N/N=C\c2cn(-c3ccccc3)nc2-c2ccccc2)cc1	x	x	-0.82	-2.1	x	6.2*
Cc1nn(-c2ccc(Cl)cc2Cl)c(=O)c2ccccc12	x	5	0.72	0.51	x	-1
O=C(NNC(=O)c1cc(-c2ccc(Cl)cc2Cl)nc2ccccc12)Nc1ccccc1	x	x	-3.5*	-1	x	-4
N/C(=N\N=C\c1ccc2c(c1)OCO2)c1nonc1N	x	x	x	x	x	5.6*
COCc1cc(C)nc(OCC(=O)N/N=C/c2ccc(O)cc2)c1C#N	x	x	x	x	x	-3
COc1ccccc1C(=O)OCc1c(F)cccc1Cl	x	x	-0.96	-1.9*	x	0
CC1=NN(C(=O)c2ccc(Cn3nc(C)c(Br)c3C)cc2)C(O)(C(F)(F)F)C1 (stereo unspecified)	x	x	x	x	x	5.2*
CCCCn1c(CN2CCN(c3ccccc3)CC2)nc2c1c(=O)n(C)c(=O)n2C	65*	-5	x	-0.37	-2	-2
CCN(CC)c1cnn(C/C(=N\OC)c2ccc(Cl)cc2)c(=O)c1Br	-18	2	-1.7	-5.1*	1	-2

Bioassay records: PubChem BioAssay, several laboratories
